# Assay results: PubChem BioAssay (Tox21)
# Inconclusive results are not listed. Entries that show only a call come without a potency. Activity calls are given as the source filed them. Calls follow the shape of the dose curve; as a rule, active = well fitted cell-killing curve with a large enough effect in the repeat runs; inconclusive = weak or mixed curves, or effect the other way; inactive = flat fitted curve, though single readings scatter.
# Assays:
# [1] = cAMP Responsive Elements (CRE) small molecule antagonists, cell-based qHTS assay: qHTS cell viability counter screen (AID 2060913); also: nearly all actives have a fitted effect of over 40% in size
# Outline: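 CRE-bla HEK293T cells (2,000/well, 18 h) given compound plus NKH477 0.25 uM final for 3 h at 37C; viability counter-screen by CellTiter-Glo luminescence in same wells after 30 min.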
# [2] = cAMP Responsive Elements (CRE) small molecule agonists, cell-based qHTS assay: qHTS cell viability counter screen (AID 2060914);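 also: viability read after 3 h of compound exposure; nearly all actives have a fitted effect of over 50% in size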
# Outline: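 Cells are seeded and incubated 18 h, treated with compounds in DMSO for 3 h, read for the bla reporter, then given CellTiter-Glo; luminescence is measured after 30 min at room temperature.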
Structure (SMILES),Potency [1],Potency [2]
C=CCC1(C(C)CC)C(=O)NC(=O)NC1=O (stereo unspecified),inactive,inactive
C=COC(C)=O,inactive,inactive
O=C(O)C(Br)CBr (stereo unspecified),inactive,inactive
C1CCC(C2CCCCC2)CC1,inactive,inactive
Cc1ccccc1C(=O)Nc1cccc(OC(C)C)c1,inactive,inactive
COC(=O)c1ccccc1N,inactive,inactive
Oc1ccc2ccc3cccc4ccc1c2c34,inactive,inactive
CC(CCc1ccccc1)NC(C)C(O)c1ccc(O)cc1 (stereo unspecified),inactive,inactive
Cc1cc(Cl)ccc1O,inactive,inactive
CCCCN(CCCCO)N=O,inactive,inactive
CN(N=O)c1ccccc1,inactive,inactive
C=CCOC(Cn1ccnc1)c1ccc(Cl)cc1Cl (stereo unspecified),inactive,inactive
CCC(=O)O[C@@H]1C=C2CCC3C(CCC4(C)C3CC[C@@H]4OC(=O)CC)C2CC1 (stereo partly specified),inactive,inactive
C=CCN=C=S,inactive,inactive
O=C(O)CF,inactive,inactive
COc1cccc(C(=O)NN(C(=O)c2cc(C)cc(C)c2)C(C)(C)C)c1C,inactive,inactive
CC(=O)O.CC(=O)O.CC(=O)O.CC(=O)O.CC(=O)O.CC(=O)O.CC(=O)O.O.O.[Cr].[Cr].[Cr],inactive,inactive
Cc1ccc2cc(C)ccc2c1,inactive,inactive
CCCCCCI,inactive,inactive
Nc1ccc(Cc2ccc(N)c(Cl)c2)cc1Cl,inactive,inactive
CCCCCCn1cc[n+](C)c1,inactive,inactive
N#Cc1cccc(C#N)c1,inactive,inactive
C[C@]12CC[C@H]3[C@@H](CCC4=CC(=O)CC[C@@H]43)[C@@H]1CC[C@@H]2OC(=O)CCc1ccco1,inactive,inactive
